Two compounds from PubChem BioAssay (NCATS) can be followed below.

Active and inactive are the calls of the source. Calls follow the shape of the full dose curve.

Common to all, as to experiment: Confirmatory Screen for Target Class Profiling of Small Molecule Inhibitors of Methyltransferases (AID 1745852); as to activity change, negative = inhibition: % is scaled to controls: 0 for no effect and ±100 for the full control effect
Experiment [1] concerns the target Catechol O-methyltransferase (Homo sapiens) (UniProt P21964). The following applies: MTase-Glo luminescence, SAH detection, recombinant enzyme; measured here: COMT max response; stronger effect = lower value.
The target in experiment [2] is Guanidinoacetate N-methyltransferase (Homo sapiens) (UniProt Q14353). The note with it: MTase-Glo luminescence, SAH detection, recombinant enzyme; activity change, negative = inhibition: at 57.3 µM (top of the series) unless noted; series mostly up to 57.3 µM.
The target in experiment [3] is Nicotinamide N-methyltransferase (Homo sapiens) (UniProt P40261). The following applies: MTase-Glo luminescence, SAH detection, recombinant enzyme; measured here: NNMT max response; stronger effect = lower value.
For experiment [4], the target named is Phenylethanolamine N-methyltransferase (Homo sapiens) (UniProt P11086). The note with it: MTase-Glo luminescence, SAH detection, recombinant enzyme; measured here: PNMT max response; stronger effect = lower value.
Potency is read from the fitted curve at half-maximal effect.

Sequence of Catechol O-methyltransferase (Homo sapiens) (P21964 whole entry, looked up): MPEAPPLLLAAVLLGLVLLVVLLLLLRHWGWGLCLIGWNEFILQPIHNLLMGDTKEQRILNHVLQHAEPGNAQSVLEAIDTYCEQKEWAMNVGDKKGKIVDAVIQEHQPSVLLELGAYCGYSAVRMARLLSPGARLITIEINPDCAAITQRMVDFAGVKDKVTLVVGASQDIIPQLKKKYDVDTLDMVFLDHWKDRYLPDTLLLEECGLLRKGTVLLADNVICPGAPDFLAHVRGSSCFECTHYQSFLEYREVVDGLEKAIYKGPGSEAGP
Sequence of Nicotinamide N-methyltransferase (Homo sapiens) (P40261 whole entry, looked up): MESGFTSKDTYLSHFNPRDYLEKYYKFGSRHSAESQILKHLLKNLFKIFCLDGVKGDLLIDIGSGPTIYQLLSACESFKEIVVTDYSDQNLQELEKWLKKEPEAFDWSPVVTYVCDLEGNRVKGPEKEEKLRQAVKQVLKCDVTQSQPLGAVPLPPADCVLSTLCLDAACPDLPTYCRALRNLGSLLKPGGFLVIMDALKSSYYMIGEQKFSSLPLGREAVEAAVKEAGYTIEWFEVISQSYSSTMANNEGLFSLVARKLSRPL
Sequence of Phenylethanolamine N-methyltransferase (Homo sapiens) (P11086 whole entry, looked up): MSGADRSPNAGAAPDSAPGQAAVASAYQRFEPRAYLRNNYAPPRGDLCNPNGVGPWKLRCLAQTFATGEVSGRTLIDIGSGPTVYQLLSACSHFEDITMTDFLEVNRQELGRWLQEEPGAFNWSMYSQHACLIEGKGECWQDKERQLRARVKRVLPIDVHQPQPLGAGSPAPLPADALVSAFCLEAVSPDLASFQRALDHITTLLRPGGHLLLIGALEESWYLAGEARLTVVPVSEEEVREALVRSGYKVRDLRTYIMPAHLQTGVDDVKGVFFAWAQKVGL

With `COc1ccc(-c2cc3c(cn2)CN(CCc2ccccc2)CCN3)cc1OC`, the activity in experiment [1] is -0.529%; in experiment [3] it was -18.9%; in experiment [4], -48.8%. For the same compound, the activity change, negative = inhibition in experiment [2] was 3.81% [at 85.7 µM].

For `O=C(Nc1ccc2ncnc(N3CCCCC3)c2c1)C1CCCCC1`, the activity in experiment [1] was -75.6%; in experiment [3] it was -81.1%; in experiment [4] it was -86.5%. For the same compound, the Potency in experiment [2] was 19.2 µM (active).
